Data published in PubChem BioAssay (EPA / NIEHS).
The source made the active and inactive calls. How the source made its calls: active means hit-call score of the fitted dose curve at least 0.9, where 1 is the maximum; inactive means score below 0.9.

Tests used:
[1] = ATG_CRE_CIS: Attagene CIS-FACTORIAL HepG2 Assay for human cAMP Responsive Element (CRE) binding protein 3 (AID 2282926); conditions: HepG2 CRE cis-reporter, Attagene multiplexed mRNA; actives raise or lower the signal
In short: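 Assay format: transient reporter transfection of HepG2, 24 h treatment, total RNA isolation with DNase I step. Reporter abundance read by fluorescence after PCR and capillary separation; DMSO-normalised gain or loss fitting.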

[2] = target: CCAAT/enhancer-binding protein beta (Homo sapiens) (UniProt P17676); test: ATG_C_EBP_CIS: Attagene CIS-FACTORIAL HepG2 Assay for human CCAAT/Enhancer Binding Protein (C/EBP) beta (AID 2282927); conditions: HepG2 Attagene cis-factorial transcription factor reporter; actives raise or lower the signal
In short: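 Endogenous C/EBPb-driven reporter transcripts measured in transfected human HepG2 cells at 24 h via RT-PCR and capillary electrophoresis of labelled fragments. Activity fitted in both directions relative to DMSO baseline.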

[3] = ATG_CMV_CIS: Attagene CIS-FACTORIAL HepG2 Assay for human CMV (Internal Marker) (AID 2282928); conditions: HepG2 CMV promoter reporter, transcription factor profiling; actives raise or lower the signal;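 further: endpoint acts as a background internal control marker rather than a target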
In short: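 24 h chemical treatment, HepG2 with transient multi-reporter transfection; RNA → oligo(dT) RT → PCR → 6-FAM extension → HpaI digest → CE fluorescence. Bidirectional fit, DMSO negative control.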

[4] = ATG_DR4_LXR_CIS: Attagene CIS-FACTORIAL HepG2 Assay for human Liver X Receptor (LXR), DR4 submotif (AID 2282929); conditions: HepG2 Attagene DR4 cis-reporter, mRNA transcription; actives raise or lower the signal
In short: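 DR4 cis-reporter in HepG2, 24 h exposure. Detection: RT-PCR, 6-FAM labelling, CE fragment analysis. Endpoint fitted bidirectionally, DMSO = baseline.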

[5] = ATG_AP_2_CIS: Attagene CIS-FACTORIAL HepG2 Assay for human Activator Protein 2 (AP-2) (AID 2282932); conditions: HepG2 AP-2 cis-reporter, Attagene transcription factor profiling; actives raise or lower the signal
In short: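 Endogenous transcription factor activity is reported through transfected multiplex reporter constructs in HepG2, after 24 h of compound exposure. Transcripts were quantified by RT-PCR and capillary electrophoresis of fluorescent fragments. Bidirectional fit against DMSO.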

[6] = ATG_E_Box_CIS: Attagene CIS-FACTORIAL HepG2 Assay for human Enhancer Box (E-box) (AID 2282936); conditions: HepG2 E-box cis-reporter transcription, actives raise or lower the signal
In short: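 E-box-driven reporter transcripts measured in transiently transfected HepG2 after 24 h exposure: RNA reverse-transcribed, PCR-amplified, fluorescently labelled, digested and resolved by capillary electrophoresis. Gain or loss relative to DMSO.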

[7] = ATG_EGR_CIS: Attagene CIS-FACTORIAL HepG2 Assay for human Early Growth Response 1 (EGR1) (AID 2282938); conditions: HepG2 Attagene CIS-FACTORIAL EGR reporter mRNA; actives raise or lower the signal
In short: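 Endpoint derived by bidirectional fitting versus DMSO vehicle. Method: cis-promoter reporter units transfected into HepG2, 24 h dosing, RNA isolation, RT-PCR with 6-FAM primer extension and HpaI digestion, then capillary electrophoresis fluorescence detection.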

[8] = ATG_M_19_CIS: Attagene CIS-FACTORIAL HepG2 Assay for M19 Transcription Factor (Internal Marker) (AID 2282939); conditions: HepG2 Attagene CIS-FACTORIAL M19 internal marker reporter; actives raise or lower the signal
In short: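 Chemical-treated HepG2 (24 h) with MRTU constructs; reporter transcripts detected by fluorescent RT-PCR fragment analysis on capillary electrophoresis. Internal background marker, DMSO as baseline.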

[9] = ATG_Ets_CIS: Attagene CIS-FACTORIAL HepG2 Assay for human Erythroblast Transformation Specific (ETS) (AID 2282941); conditions: HepG2 ETS cis-reporter transcription, actives raise or lower the signal
In short: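 Cis-regulated reporter mRNA induction in HepG2 (transient transfection), 24 h exposure, RT-PCR plus capillary electrophoresis detection; DMSO serves as negative control and baseline.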

[10] = target: Hepatocyte nuclear factor 3-beta (Homo sapiens) (UniProt Q9Y261); test: ATG_FoxA2_CIS: Attagene CIS-FACTORIAL HepG2 Assay for human Forkhead box A2 (FOXA2) (AID 2282942); conditions: HepG2 cis-reporter transcription factor activity, 24 h; actives raise or lower the signal
In short: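 Measured: reporter mRNA induction or loss in HepG2 transiently carrying multiple cis-regulated reporter units, 24 h after dosing. Quantified by RT-PCR plus capillary electrophoresis, normalised to DMSO.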

[11] = ATG_FoxO_CIS: Attagene CIS-FACTORIAL HepG2 Assay for human Forkhead box O (FoxO) (AID 2282943); conditions: HepG2 Attagene cis-reporter, FoxO element, mRNA; actives raise or lower the signal
In short: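 Endogenous transcription factor activity read from multiplexed cis-promoter reporter transcripts in transiently transfected HepG2, 24 h after dosing. Reporter RNA measured via RT-PCR plus capillary electrophoresis of FAM-labeled products; gain or loss relative to DMSO.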

[12] = ATG_GATA_CIS: Attagene CIS-FACTORIAL HepG2 Assay for human GATA Binding Protein (AID 2282944); conditions: HepG2 GATA cis-element reporter, Attagene multiplex mRNA; actives raise or lower the signal
In short: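 Transfected cis-reporter HepG2 cells were treated with chemicals for 24 hours. Total RNA was then converted to cDNA, amplified with reporter-specific primers and analysed by fluorescent capillary electrophoresis, using DMSO-treated wells as baseline.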

[13] = ATG_M_32_CIS: Attagene CIS-FACTORIAL HepG2 Assay for M32 Transcription Factor (Internal Marker) (AID 2282949); conditions: HepG2 Attagene cis-factorial M32 reporter, mRNA; actives raise or lower the signal;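 further: background control marker of the multiplexed CIS panel rather than a real target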
In short: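 HepG2 transfectants (cis-regulated reporter transcription units) dosed 24 h. Reporter mRNA by RT-PCR plus CE, analysed as gain or loss relative to DMSO.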

[14] = ATG_M_06_CIS: Attagene CIS-FACTORIAL HepG2 Assay for M06 Transcription Factor (Internal Marker) (AID 2282950); conditions: HepG2 Attagene CIS-FACTORIAL M06 internal marker reporter; actives raise or lower the signal
In short: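 Cells (HepG2, transiently carrying cis-driven reporter units) receive chemical for 24 h before RNA isolation. Reporter cDNA is PCR-amplified, FAM-labelled by primer extension, HpaI-digested and sized on a capillary analyser.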

[15] = ATG_PXRE_CIS: Attagene CIS-FACTORIAL HepG2 Assay for human Pregnane X Receptor Element (PXRE) (AID 2282957); conditions: HepG2 Attagene CIS-FACTORIAL PXRE reporter, mRNA; actives raise or lower the signal
In short: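 Using HepG2 transfected with multiple reporter transcription units, endogenous factor-driven transcription was scored as reporter mRNA after 24 h exposure.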

[16] = ATG_Sox_CIS: Attagene CIS-FACTORIAL HepG2 Assay for human SRY-box transcription factor (SOX) (AID 2282960); conditions: HepG2 Attagene cis-factorial SOX reporter, mRNA; actives raise or lower the signal
In short: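 Gain- or loss-of-signal endpoint, fitted bidirectionally with DMSO as negative control. Based on reporter mRNA from transfected HepG2 cells harvested 24 h post-treatment and quantified via RT-PCR and capillary electrophoresis.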

[17] = target: Transcription factor Sp1 (Homo sapiens) (UniProt P08047); test: ATG_Sp1_CIS: Attagene CIS-FACTORIAL HepG2 Assay for human Specificity Protein 1 (Sp1) (AID 2282961); conditions: HepG2 Sp1 cis-reporter transcription, actives raise or lower the signal
In short: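 Endpoint reflects endogenous Sp1 transcriptional activity, not an exogenous fusion protein: HepG2 cells with transfected cis-regulated reporters, 24 h dosing, RT-PCR/capillary electrophoresis mRNA read-out, DMSO-normalised bidirectional fit.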

[18] = ATG_SREBP_CIS: Attagene CIS-FACTORIAL HepG2 Assay for human Sterol Regulatory Element Binding (SREBP) (AID 2282962); conditions: HepG2 Attagene cis-factorial SREBP reporter, mRNA; actives raise or lower the signal
In short: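 Endogenous factor activity is measured in HepG2 through multiplexed reporter units under cis-element control. Following a 24 h incubation, reporter transcripts are reverse-transcribed, PCR-amplified and sized by capillary electrophoresis; activity is fitted in both directions relative to DMSO.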

[19] = target: Signal transducer and activator of transcription 3 (Homo sapiens) (UniProt P40763); test: ATG_STAT3_CIS: Attagene CIS-FACTORIAL HepG2 Assay for human Signal Transducer and Activator of Transcription 3 (STAT3) (AID 2282963); conditions: HepG2, Attagene cis-factorial STAT3 reporter transcription; actives raise or lower the signal
In short: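 Readout is reporter transcript quantified by RT-PCR and capillary electrophoresis, with 6-FAM primer extension and HpaI digestion. Total RNA is taken 24 h after dosing transiently transfected HepG2 carrying cis-regulated reporter units. Bidirectional fit against DMSO.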

[20] = ATG_TA_CIS: Attagene CIS-FACTORIAL HepG2 Assay for human TA Basal Promoter (AID 2282964); conditions: HepG2 Attagene CIS-factorial TA basal promoter reporter; actives raise or lower the signal
In short: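 Background internal-marker endpoint from a 52-component HepG2 cis-reporter panel. Cells treated 24 h; reporter transcripts quantified via RT-PCR and CE fluorescence against DMSO baseline.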

Measured: AC50

Transcription factor Sp1 (Homo sapiens), sequence (P08047 whole entry, looked up, the tested form may be a part): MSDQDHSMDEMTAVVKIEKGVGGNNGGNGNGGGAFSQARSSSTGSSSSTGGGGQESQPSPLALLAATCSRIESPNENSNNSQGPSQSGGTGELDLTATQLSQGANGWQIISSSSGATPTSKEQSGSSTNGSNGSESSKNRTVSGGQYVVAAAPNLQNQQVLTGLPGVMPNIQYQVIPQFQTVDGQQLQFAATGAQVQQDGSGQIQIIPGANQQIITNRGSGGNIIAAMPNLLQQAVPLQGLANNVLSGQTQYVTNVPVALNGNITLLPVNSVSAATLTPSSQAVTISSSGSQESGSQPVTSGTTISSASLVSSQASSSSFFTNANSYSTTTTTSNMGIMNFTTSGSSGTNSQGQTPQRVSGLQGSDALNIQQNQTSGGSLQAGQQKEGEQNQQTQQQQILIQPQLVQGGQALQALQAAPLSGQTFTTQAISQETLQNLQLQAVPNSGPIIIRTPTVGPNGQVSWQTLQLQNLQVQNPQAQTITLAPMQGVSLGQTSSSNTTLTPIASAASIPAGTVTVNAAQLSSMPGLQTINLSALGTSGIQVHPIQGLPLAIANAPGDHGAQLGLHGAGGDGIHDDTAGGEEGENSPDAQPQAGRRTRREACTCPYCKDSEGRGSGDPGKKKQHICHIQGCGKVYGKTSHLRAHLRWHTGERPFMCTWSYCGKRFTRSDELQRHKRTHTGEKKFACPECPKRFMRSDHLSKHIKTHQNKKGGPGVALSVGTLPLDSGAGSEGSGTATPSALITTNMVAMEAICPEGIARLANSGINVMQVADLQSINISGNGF
Signal transducer and activator of transcription 3 (Homo sapiens), sequence (P40763 whole entry, looked up): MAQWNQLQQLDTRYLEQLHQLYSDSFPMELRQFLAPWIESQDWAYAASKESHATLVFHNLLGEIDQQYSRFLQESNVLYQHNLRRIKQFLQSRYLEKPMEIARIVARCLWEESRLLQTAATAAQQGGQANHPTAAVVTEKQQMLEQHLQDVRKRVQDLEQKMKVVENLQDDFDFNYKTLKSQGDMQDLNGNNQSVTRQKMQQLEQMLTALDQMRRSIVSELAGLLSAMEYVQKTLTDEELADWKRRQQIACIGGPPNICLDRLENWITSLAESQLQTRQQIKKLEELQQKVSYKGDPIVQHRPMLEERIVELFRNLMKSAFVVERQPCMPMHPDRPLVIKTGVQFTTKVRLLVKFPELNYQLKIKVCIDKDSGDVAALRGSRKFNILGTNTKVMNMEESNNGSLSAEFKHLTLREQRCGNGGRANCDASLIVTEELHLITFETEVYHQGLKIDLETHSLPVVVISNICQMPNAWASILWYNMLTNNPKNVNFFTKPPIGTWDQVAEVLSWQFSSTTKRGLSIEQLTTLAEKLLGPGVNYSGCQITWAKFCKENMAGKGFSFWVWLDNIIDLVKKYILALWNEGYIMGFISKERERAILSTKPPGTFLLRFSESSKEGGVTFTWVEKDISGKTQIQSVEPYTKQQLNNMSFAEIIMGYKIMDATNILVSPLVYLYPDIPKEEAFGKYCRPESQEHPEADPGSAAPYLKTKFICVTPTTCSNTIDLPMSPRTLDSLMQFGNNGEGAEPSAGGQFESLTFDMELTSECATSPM
Hepatocyte nuclear factor 3-beta (Homo sapiens), sequence (Q9Y261 whole entry, looked up): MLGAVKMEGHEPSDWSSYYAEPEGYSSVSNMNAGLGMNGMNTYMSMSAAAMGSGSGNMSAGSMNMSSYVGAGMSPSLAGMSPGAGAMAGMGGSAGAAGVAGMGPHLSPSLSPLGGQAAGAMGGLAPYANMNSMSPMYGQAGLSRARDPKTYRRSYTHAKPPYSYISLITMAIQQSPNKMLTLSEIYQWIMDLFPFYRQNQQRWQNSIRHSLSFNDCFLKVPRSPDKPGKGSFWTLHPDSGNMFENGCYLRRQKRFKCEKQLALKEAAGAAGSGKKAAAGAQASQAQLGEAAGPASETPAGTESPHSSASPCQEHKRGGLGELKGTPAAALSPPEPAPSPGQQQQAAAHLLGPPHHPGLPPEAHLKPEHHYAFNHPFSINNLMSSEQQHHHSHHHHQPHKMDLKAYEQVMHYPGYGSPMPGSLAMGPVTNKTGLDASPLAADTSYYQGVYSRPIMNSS
CCAAT/enhancer-binding protein beta (Homo sapiens), sequence (P17676 whole entry, looked up, the tested form may be a part): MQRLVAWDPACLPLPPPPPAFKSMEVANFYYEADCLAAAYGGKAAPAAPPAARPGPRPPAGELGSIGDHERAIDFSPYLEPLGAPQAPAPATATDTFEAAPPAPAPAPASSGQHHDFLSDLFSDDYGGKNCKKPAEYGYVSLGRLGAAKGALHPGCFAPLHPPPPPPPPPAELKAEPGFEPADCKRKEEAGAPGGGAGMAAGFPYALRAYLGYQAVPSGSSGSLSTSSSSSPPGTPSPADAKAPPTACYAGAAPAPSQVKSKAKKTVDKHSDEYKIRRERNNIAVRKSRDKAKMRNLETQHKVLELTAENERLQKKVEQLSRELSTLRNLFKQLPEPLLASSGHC

CC1(C)[C@H](C(=O)O[C@H](C#N)c2cccc(Oc3ccccc3)c2)[C@@H]1C=C(Br)Br
active: [15] 0.312 µM
inactive: all other assays above

[Cl][Sb]([Cl])[Cl]
active: [7] 140 µM
inactive: all other assays above

CCOC(=O)C1OC1(C)c1ccccc1 (stereo not given)
active: [15] 100 µM
inactive: all other assays above

CCN(CC)C(=S)S
active: [3] 100 µM | [15] 22.7 µM
inactive: all other assays above
